# From PubChem BioAssay
# Tau fluor cs – counter-screen for tau fibril formation inhibitors | tau K18 P301L Alexa594 fluorescence, heparin fibrillization | Potency, µM (titrated, usually from 57.7 µM) | 280,000 tested, 0.93% active; also: nearly all actives have a fitted effect of over 55% in size
#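 Human tau K18 P301L (15 uM unlabeled, 0.24 uM Alexa 594-labeled) in 100 mM sodium acetate pH 7 with 20 uM heparin, 6 hr at 37 C. ThT 30 uM added, 1 hr ambient; Alexa 594 FP and total fluorescence read at 555/632 nm.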
# Tau fibril FP – blocks human tau fibril formation measured by polarization; 280,000 tested, 0.39% active; Potency, µM (series often up to 57.7 µM), actives largely listed as inhibitors; AID 1468; P10636; K18 P301L tau heparin fibrillization, Alexa594 FP, 6 h; also: nearly all actives have a fitted effect of over 55% in size
# Target sequence (P10636 561-689 P618L limits assumed): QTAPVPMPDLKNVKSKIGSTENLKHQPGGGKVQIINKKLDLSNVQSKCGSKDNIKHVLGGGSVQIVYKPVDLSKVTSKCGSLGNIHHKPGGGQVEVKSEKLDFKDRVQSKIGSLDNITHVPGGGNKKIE
#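 Quantitative HTS format: compounds meet 15 uM recombinant K18 P301L tau and Alexa 594-tau tracer in 100 mM sodium acetate pH 7; 20 uM heparin triggers fibrillization at 37 C over 6 hr; FP gives the signal.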
# Tau ThT inhib – inhibitors of human tau fibril formation, thioflavin T binding; 270,000 tested, 2.1% active; recombinant tau K18 P301L (four-repeat tau fragment), heparin-induced fibrillization, ThT fluorescence; Potency, µM (series often up to 57.4 µM), actives largely listed as inhibitors; P10636; also: nearly all actives have a fitted effect of over 55% in size
#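 Heparin-induced fibrillization of the P301L-mutant K18 repeat-domain fragment of human tau was followed by ThT binding in quantitative high-throughput format.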
# TRb-SRC2 inh – TRbeta-SRC2 interaction inhibition; P10828; TRbeta-SRC2 peptide binding, fluorescence polarization; receptor liganded with 1 µM T3; Potency, µM (titrated, usually from 106 µM), hits mostly inhibitors; 280,000 tested, 0.065% active; AID 1469; also: nearly all actives have a fitted effect of over 50% in size
# Target sequence (P10828 whole entry, looked up): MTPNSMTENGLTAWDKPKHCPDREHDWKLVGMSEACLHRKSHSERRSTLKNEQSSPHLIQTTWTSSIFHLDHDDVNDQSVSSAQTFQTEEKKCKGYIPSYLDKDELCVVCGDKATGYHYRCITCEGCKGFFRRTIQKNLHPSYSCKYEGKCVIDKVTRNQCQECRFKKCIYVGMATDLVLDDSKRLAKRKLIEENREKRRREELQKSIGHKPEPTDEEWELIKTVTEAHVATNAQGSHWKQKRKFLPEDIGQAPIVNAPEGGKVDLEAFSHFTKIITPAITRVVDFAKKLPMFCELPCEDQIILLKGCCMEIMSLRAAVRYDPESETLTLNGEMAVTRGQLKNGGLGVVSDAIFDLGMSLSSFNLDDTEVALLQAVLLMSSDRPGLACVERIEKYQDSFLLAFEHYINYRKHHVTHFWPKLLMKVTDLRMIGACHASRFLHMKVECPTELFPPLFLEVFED
#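 Compounds were added to 0.6 uM TRb ligand-binding domain and 20 nM Texas Red-labeled SRC2 peptide in Tris buffer containing 1 uM T3, incubated 5 hr at ambient temperature, then read by fluorescence polarization.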
# TR SRC2 fluor cs – counter-screen for TRb-SRC2 inhibitors: fluorescence interference. TRb/SRC2 Texas Red total fluorescence interference. Potency, µM (top dose mostly 106 µM). 280,000 tested, 0.29% active. AID 1479; active = well fitted curve in either direction with a large enough effect; inconclusive = small, poorly fitted or top-dose-only effect
#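 Flags fluorescent or light-absorbing compounds by total fluorescence, S + 2P, at 555 nm excitation and 632 nm emission. Mixture: 20 nM Texas Red SRC2 peptide, 0.6 uM human TRb LBD, 1 uM T3, 5% DMSO; compound exposure 5 h at ambient temperature.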
# A number is an active result; i = inactive; ? = inconclusive; nt = no result shown; [ ] = remark or other dose. An excerpt weighted towards active compounds, which were near 3.1% of everything screened. Unless noted, calls follow the shape of the dose curve; as a rule, active = well fitted curve in the direction sought with a large enough effect; inconclusive = small, poorly fitted or top-dose-only effect, or another doubt; inactive = no such curve, though single readings can be large; an effect the other way counts as inactive or inconclusive.
SMILES,Tau fluor cs,Tau fibril FP,Tau ThT inhib,TRb-SRC2 inh,TR SRC2 fluor cs
COC(=O)C(NS(=O)(=O)CCl)C(C)C (stereo not given),nt,nt,nt,i,i
Cn1c(CN2CCOCC2)nc2cc(NC(=O)c3ccccc3[N+](=O)[O-])ccc21,i,i,i,i,100µM[quencher]
O=C(O)c1ccccc1Nc1ccccc1C(=O)O,i,i,i,i,i
COC(=O)CC1Oc2ccc(Cl)cc2-n2cc(-c3ccccc3)nc21 (stereo not given),i,i,i,i,i
Cc1cccc(NC2=C(NC(=O)c3ccccc3)C(=O)c3ccccc3C2=O)c1,i,i,?,i,i
COc1ccc(N=C2NC(=O)/C(=C\c3ccco3)S2)cc1,?,i,10µM,i,i
COc1ccccc1CNC(=O)c1c(O)nc2c(C)cccn2c1=O,i,i,i,i,i
COc1ccc(Nc2cc(C(=O)NCc3ccccc3)c3ccccc3n2)cc1,?,?,i,i,i
O=C(Nc1ccccc1C(=O)OCc1cc(=O)n2c3c(sc2n1)CCCC3)c1ccc(F)cc1,i,i,i,i,i
COc1ccc(-c2[nH]c(-c3ccc(O)cc3)nc2-c2ccccc2)cc1,22µM[quencher],i,?,i,i
COc1cc(Cl)c(NC(=O)CN(C)S(=O)(=O)c2ccc3[nH]c4c(c3c2)CCCC4)c(OC)c1,?,i,i,i,i
Clc1nssc1=Nc1ccc(Br)cc1,i,?,13µM,i,i
CC[C@@H]1C(c2cccc(C)c2)=NN(c2ccccc2)[C@H]1C(=O)N1CCOC1=O,?,i,i,i,i
O=C1/C(=C/c2cccs2)SC(=S)N1NS(=O)(=O)c1ccccc1,i,i,18µM,i,i
Cc1nn(CCc2nc(-c3ccco3)cs2)c2[nH]c(=O)cc(C(F)(F)F)c12,i,?,25µM,i,i
CO/N=C1\C[C@]2(C[C@@H]3C[C@@H](C/C=C(\C)C[C@@H](C)/C=C/C=C4\CO[C@@H]5[C@H](O)C(C)=C[C@@H](C(=O)O3)[C@]45O)O2)O[C@H](/C(C)=C/C(C)C)[C@H]1C,nt,nt,nt,i,i
COC(=O)c1cc(NC(=O)c2cc(-c3ccccc3Cl)oc2C(F)(F)F)ccc1N1CCOCC1,13µM[quencher],?,nt,i,i
Nn1cnc2c([nH]c3ccccc32)c1=O,i,i,i,i,1122µM[quencher]
O=C(NCCc1ccc(Cl)cc1)C1CCN(c2ncnc3c2nc2n3CCCCC2)CC1,i,i,i,i,i
O=c1ccc2[n+]([O-])c3ccc(O)cc3oc-2c1,2µM[fluorescent],i,13µM,?,1.6µM[fluorescent]
Oc1ccc(Nc2nc3ccccc3nc2Nc2ccc(O)cc2)cc1,7.1µM[quencher],?,16µM,i,i
O=C(NCc1ccc(-c2nc3ccccc3s2)cc1)c1ccco1,i,?,i,i,0.0006µM[quencher]
Cc1ccc(NC(=O)C2CCCN(S(=O)(=O)c3cccc4nsnc34)C2)cc1C (stereo not given),i,i,i,i,i
COc1cc(/C=N/Nc2ccccc2C(F)(F)F)ccc1O,?,i,?,i,i
Nc1ccc2nc(SCc3ccccc3F)sc2c1,0.562µM[quencher],?,nt,i,i
SMILES,Tau fluor cs,Tau fibril FP,Tau ThT inhib,TRb-SRC2 inh,TR SRC2 fluor cs
CCOc1ccccc1C(=O)N1CCc2cc(OC)c(OC)cc2C1COc1ccc2c(C)cc(=O)oc2c1 (stereo not given),i,i,i,i,i
O=C(CN1C(=O)NC(Cc2c[nH]c3ccccc23)C1=O)Nc1cccc(S(=O)(=O)N2CCCCCC2)c1 (stereo not given),14µM[quencher],i,i,i,i
CCCC(=O)N1c2ccccc2C(=C2SC(C(=O)OC)=C(C(=O)OC)S2)C(=S)C1(C)C,?,?,2.2µM,i,i
Cc1ncc(N=Nc2ccccc2Cl)c(-c2ccccc2)n1,?,i,?,i,i
CC1(C)CC(=O)C2=C(C1)NC1=C(C(=O)c3ccccc31)C2c1ccc(O)cc1 (stereo not given),?,i,17.8µM,i,i
COC/C=C/C1=CC2=CC(=O)C(C)(OC(=O)c3cnc4ccccc4n3)C(=O)C2=CN1c1ccc(OC)cc1 (stereo not given),i[11.6 µM],i[11.6 µM],i[11.5 µM],i[11.2 µM],i[11.2 µM]
Cc1nc2nc(NC(=O)C(C)C)[nH]n2c(=O)c1Cc1ccccc1,i,i,i,i,i
CC[C@H]1C(c2cccc(Cl)c2)=NN(c2ccccc2)[C@@H]1CO,14µM[quencher],i,?,i,i
Cc1ccc(OCC(O)C(C)NC(C)C)c2c1CCC2 (stereo not given),i,i,i,i,i
COc1ccc(C)cc1NC(=O)C(Cc1ccccc1)NS(=O)(=O)c1cccs1 (stereo not given),i,i,i,i,i
Cc1cc(C)c2c(=O)n(CC(=O)N3CCC(Cc4ccccc4)CC3)sc2n1,i,11µM,13µM,i,i
CCOC(=O)c1ccc(N2C(=O)c3[nH]nc(-c4ccc(C)cc4)c3C2c2cccc(F)c2)cc1 (stereo not given),i,?,i,i,i
Cc1ccc(NC(=O)Cn2cc(S(=O)(=O)N3CCN(c4ccccc4F)CC3)c3ccccc3c2=O)cc1F,i,14µM,i,i,i
Cc1ccc(Cn2c(=O)n(Cc3ccc(C(=O)NC4CCN(Cc5ccccc5)CC4)cc3)c(=O)c3ccccc32)cc1,i,i,i,i,i
Cc1ccc(C(=O)Nc2ccc(C)c(S(=O)(=O)Nc3ccccc3Cl)c2)s1,?,?,i,i,i
Cc1ccc(NC(=O)CSc2c3c(nc4ccccc24)CCCC3)cc1F,i,i,?,i,i
O=C1C(=C(O)c2ccccc2)C(=O)c2ccccc21,i,?,?,i,i
CCC(=O)Nc1sc2c(c1C(=O)Nc1ccc(Br)cc1)CCCCC2,i,i,i,i,i
O=C(Nc1cc(Cl)cc(Cl)c1)c1ccc(F)c(S(=O)(=O)NC2CCCCC2)c1,?,7.1µM,i,i,i
ICCc1ccccc1,nt,nt,nt,i,i
O=C(NCCSc1c(-c2ccc(Cl)cc2)[nH]c2ccccc12)c1ccc(S(=O)(=O)N2CCOCC2)cc1,3.98µM[quencher],i,i,i,i
Cc1ccc(C)c(S(=O)(=O)c2nnn3c2nc(NC(C)C)c2sccc23)c1,i,i,i,i,i
COC/C=C/C1=CC2=CC(=O)C(C)(OC(=O)c3cnc4ccccc4n3)C(=O)C2=CN1CCc1ccccn1 (stereo not given),i[11.6 µM],i[11.6 µM],i[11.5 µM],i[11.2 µM],i[11.2 µM]
O=C(Nc1ccc(F)cc1)Nc1ccc(N2CCCC2)c(S(=O)(=O)Nc2ccccc2Cl)c1,2.8µM[quencher],?,i,i,i
CC(=O)c1cc(C(=O)Nc2cc(C)cc(C)c2)c2ccccn12,i,?,i,i,?
SMILES,Tau fluor cs,Tau fibril FP,Tau ThT inhib,TRb-SRC2 inh,TR SRC2 fluor cs
Cc1ccc(NC2=C(NCCO)C(=O)c3ccccc3C2=O)cc1,?,?,22µM,i,i
Cc1cccc(C(=O)N2c3ncnn3C3(CCCCC3)[C@@H]3CCCC[C@@H]32)c1,i,i,i,i,i
CN(C)c1ccc(C(CNC(=O)c2ccccc2)c2c[nH]c3ccccc23)cc1 (stereo not given),14.1µM[quencher],?,?,i,i
COc1ccc(CNS(=O)(=O)c2cc(C(=O)Nc3cc(Cl)cc(Cl)c3)ccc2F)cc1,3.5µM[quencher],3.5µM,i,i,i
COc1ccc(CNC(=O)CCc2c(C)c3cc4c(C)coc4c(C)c3oc2=O)cc1OC,i,i,i,i,i
Cc1ccc(S(=O)(=O)/N=C2/C=C(Sc3ncn[nH]3)C(=O)c3ccccc32)cc1,?,14µM,3.5µM,28µM,i
O=C(Nc1cc(Cl)cc(Cl)c1)c1ccc(F)c(S(=O)(=O)NCc2ccccc2Cl)c1,?,8.9µM,i,i,i
